Among the data in the supplement of paper PMC4723716 are viability index values, retold here.

The test system of the assay is Plasmodium falciparum NF54 stage V gametocytes. Briefly: viability index relative to DMSO control (fraction); higher = less gametocyte killing. Particulars: 2.5 µM, incubation time: 72 h. Summed up:
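P. falciparum NF54 stage V gametocytes (serum-free medium, 0.75% gametocytemia, 1.25% hematocrit) were exposed to compound at 2.5 µM for 72 hr at 37°C under low oxygen, then stained with MitoTracker Red CMXRos and saponin for one to two hours. Red particles of 20–70 µm2 in one field per well were counted, and the viability index is that count scaled to the plate mean of solvent-only wells.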

Where [1] appears, read: library set: Broad Institute DOS.
The mark [2] stands for this setting: library set: Broad Institute Blood Stage.

± gives the uncertainty stated by the source. Whole data set: some 9,900 compounds, median “viability index relative to DMSO control” near 1, cut for the lowest 2% near 0.85. What follows is part of a selection rich in the lowest values, with near analogues and random picks from the rest.

For `COCC#Cc1ccc([C@H]2[C@H]3CN(C(=O)C4CCCCC4)CC(=O)N3[C@H]2CO)cc1`, under setting [1], the viability index is 1.01 ± 0.034.

In the case of `C[C@@H]1CN([C@@H](C)CO)C(=O)c2cc(NC(=O)C3CCCCC3)ccc2O[C@@H](C)CCCCO[C@@H]1CN(C)C(=O)CCC(F)(F)F`, the viability index under setting [1] amounted to 1.05 ± 0.025.

`C/C=C/c1ccc([C@H]2[C@@H](CO)N(C(=O)NC3CCCCC3)[C@H]2C#N)cc1` displayed a viability index under setting [1] of 1.11 ± 0.16.

As for `C/C=C/c1ccc([C@H]2[C@H]3CNC[C@@H]2N3C(=O)Nc2ccc3c(c2)OCO3)cc1`, the viability index under setting [1] is 1.05 ± 0.093.

`COCC(=O)N1C[C@@]2(C1)CN([C@H](CO)c1[nH]c3cc(OC)ccc3c21)C(=O)Nc1ccccc1F` had a viability index under setting [1] of 1.03 ± 0.071.

Under setting [1], `Cc1ccc(S(=O)(=O)N(C)C[C@@H]2Oc3cc(C#CC4CCCC4)ccc3S(=O)(=O)N([C@H](C)CO)C[C@H]2C)cc1` came in with a viability index of 0.766 ± 0.091.

Under setting [1], `O=C(C[C@@H]1C=C[C@@H](NC(=O)c2ccc3c(c2)OCO3)[C@@H](CO)O1)NC1Cc2ccccc2C1` displayed a viability index of 0.963 ± 0.11.

Molecule `O=C(Cc1cccnc1)N1CC(=O)N2[C@@H](CO)[C@H](c3ccc(/C=C/c4ccccc4)cc3)[C@@H]2C1` returned a viability index under setting [1] of 1.015 ± 0.0057.

Molecule `CC(=O)N1CC2(C1)[C@@H](c1ccc(-c3ccc(F)cc3)cc1)[C@@H](CO)N2CC1CC1` yielded a viability index under setting [1] of 1.08 ± 0.023.

As to `COc1ccccc1NC(=O)N1C[C@@H](O)COC[C@H]2O[C@H](CC(=O)N3CCC(Cc4ccccc4)CC3)CC[C@@H]21`, the viability index under setting [1] was found to be 1 ± 0.15.

Turning to `C[C@@H]1CN([C@@H](C)CO)C(=O)c2ccccc2-c2ccccc2CO[C@@H]1CN(C)C(=O)Nc1ccc(-c2ccccc2)cc1`, under setting [1], the viability index is 0.977 ± 0.016.

The molecule `COc1ccc(-c2ccc3c(c2)[C@@H]2[C@@H](CCN2C(=O)c2cccc(F)c2)[C@H](CO)N3)cc1` gave a viability index under setting [1] of 0.848 ± 0.042.

Regarding `C[C@@H]1CN([C@@H](C)CO)C(=O)c2cccc(NC(=O)C3CC3)c2O[C@@H]1CN(C)C(=O)Nc1ccc(C(F)(F)F)cc1`, the viability index under setting [2] worked out at 0.594 ± 0.06.

Under setting [1], `COc1ccc2c3c([C@H](CO)N(Cc4nccs4)C[C@]33CCN(CC3)C(=O)CN(C)C)n(C)c2c1` gave a viability index of 0.955 ± 0.12.

`CC(C)NC(=O)N1Cc2cc(C(=O)NC3Cc4ccccc4C3)nc(-c3cccc(-c4cccnc4)c3)c2[C@@H]1CCO` had a viability index under setting [1] of 0.97 ± 0.052.

Under setting [1], `C[C@@H]1CCCCO[C@H](CN(C)C(=O)NC2CCCCC2)[C@@H](C)CN([C@H](C)CO)C(=O)c2cc(N(C)C)ccc2O1` showed a viability index of 1.14 ± 0.11.

On to `O=C(C[C@@H]1CC[C@@H]2[C@H](COC[C@H](O)CN2C(=O)c2cc(Cl)cc(Cl)c2)O1)N1CCc2ccccc2C1`, for which, under setting [1], the viability index worked out at 1.032 ± 0.0059.

Under setting [1], `COc1ccc(CN2C[C@H](O)COC[C@@H]3O[C@H](CC(=O)N(C)C)CC[C@H]32)cc1` had a viability index of 1.08 ± 0.1.

Under setting [1], `O=C(C1CCOCC1)N1[C@@H](CO)[C@@H](c2ccccc2)C12CN(Cc1cccc(Cl)c1)C2` displayed a viability index of 1.103 ± 0.0018.

The molecule `C[C@@H]1CN([C@@H](C)CO)C(=O)c2ccccc2-c2ccccc2CO[C@@H]1CN(C)C(=O)[C@@H]1CCCN1C` came in with a viability index under setting [1] of 0.936 ± 0.093.

For the molecule `Cc1ccc(S(=O)(=O)Nc2ccc3c(c2)C(=O)N([C@@H](C)CO)C[C@@H](C)[C@H](CN(C)S(=O)(=O)c2cccs2)OCCCC[C@@H](C)O3)cc1`, the viability index under setting [1] was found to be 1.13 ± 0.086.

Under setting [2], `COc1ccccc1C#Cc1ccc([C@@H]2[C@@H](CO)N3CCCCN(CCC(F)(F)F)C[C@H]23)cc1` showed a viability index of 0.759 ± 0.06.

For the molecule `C[C@@H]1CN([C@@H](C)CO)C(=O)c2cccc(NC(=O)NC3CCCCC3)c2O[C@@H]1CN(C)Cc1ccc(C(F)(F)F)cc1`, the viability index under setting [1] amounted to 0.813 ± 0.08.

Regarding `CC(C)C#Cc1ccc([C@@H]2[C@@H](CO)N(C(=O)c3cccc(F)c3)[C@H]2C#N)cc1`, the viability index under setting [1] turned out to be 1.17 ± 0.073.

Take `O=C(c1cccc(F)c1)N1CC(=O)N2[C@H](CO)[C@H](c3ccc(-c4cccnc4)cc3)[C@H]2C1`: under setting [2], the viability index turned out to be 0.771 ± 0.058.

In turn, `CC(C)CC#Cc1ccc([C@H]2[C@H]3CN(C(=O)Nc4ccccc4)CCCCN3[C@H]2CO)cc1` came in with a viability index under setting [1] of 0.99 ± 0.061.

On to `O=C(C[C@H]1CC[C@@H]2[C@H](COC[C@H](O)CN2Cc2ccc3c(c2)OCO3)O1)N1CCCCC1`, for which, under setting [1], the viability index came out at 1.01 ± 0.072.

As to `O=C(Cc1ccccc1)N1CC(=O)N2[C@H](CO)[C@H](c3ccc(C#Cc4ccccc4)cc3)[C@H]2C1`, the viability index under setting [2] amounted to 0.728 ± 0.097.

The molecule `COc1cccc(-c2ccc3n(c2=O)C[C@@H]2[C@@H](CO)[C@H](C(=O)N(C)C)[C@H]3N2C(=O)c2ccccn2)c1` registered a viability index under setting [1] of 1.04 ± 0.017.

Under setting [1], `COc1ccc2c3c([C@H](CO)N(CC4CCOCC4)C[C@]33CN(Cc4nccs4)C3)n(C)c2c1` had a viability index of 1.08 ± 0.019.

Consider `C[C@H]1CCCCO[C@H](CN(C)S(=O)(=O)c2ccc(F)cc2)[C@@H](C)CN([C@@H](C)CO)C(=O)c2cc(N(C)C)ccc2O1`, for which the viability index under setting [1] is 1.09 ± 0.17.

Under setting [1], `COc1ccc2c3c([C@@H](CO)N(C[C@]33CCN(CC3)C(=O)c3ccc4OCOc4c3)C(=O)Nc3ccc(F)cc3)n(C)c2c1` showed a viability index of 0.967 ± 0.057.

As to `COc1ccccc1CN1C[C@@H](C)[C@H](OC)CN(C)C(=O)c2ccc(NC(=O)Nc3ccccc3OC)cc2OC[C@H]1C`, the viability index under setting [2] turned out to be 0.855 ± 0.025.
